TROY NFkB inh: TROY signaling inhibition | actives 0.98% (n = 360,000) | inhibition, % at 10 µM | Q293 LMP1-TROYcd NF-kB luciferase reporter, 4 h;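 active means compounds whose plate-normalised and pattern-corrected inhibition of the luciferase reporter signal at the single screening dose is 50% or more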
TRPM1 prom inh: reduces MITF-dependent TRPM1 promoter luciferase signal; SK-MEL-5 TRPM1 promoter luciferase, 24 h; inhibition, % at 12.5 µM; actives 0.83% (n = 330,000); AID 488899;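 active means mean inhibition across replicates of 60% or more, whatever share of single replicates reaches that level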
TWEAK Fn14 block: blocks TWEAK-Fn14 interaction in a reporter cell assay. actives 2% (n = 360,000). TWEAK-stimulated Fn14 reporter cells, luciferase luminescence, 8 h. inhibition, % at 10 µM; in the data active means inhibition above about 50%
Peg3 prom inh: reduces Peg3 promoter-driven luciferase expression in HeLa; AID 588405; HeLa PEG-Prom luciferase reporter, luminescence, overnight; actives 1.7% (n = 360,000); inhibition, % at 20 µM;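 active means inhibition of at least 50% at 20 µM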
EBV LMP1 NFkB: reduces LMP1-driven NF-kappaB luciferase signal; LMP1-induced NF-kappaB luciferase reporter cells, luminescence; actives 0.69% (n = 350,000); inhibition, % at 12.5 µM; AID 504558; in the data active means inhibition above about 41%;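 further: 0% = neutral control wells and 100% = reference inhibitor control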
Shn3 3UTR inh: reduces Shn3 3'UTR luciferase signal in osteoblasts; inhibition, % at 12.5 µM; Clone20 osteoblast Shn3 3'UTR firefly luciferase, 24 h; AID 588674; actives 0.52% (n = 360,000);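 active means mean inhibition of at least 75% with every replicate also reaching 75%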;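 further: 0% = median of neutral control wells and 100% = pilot-screen positive control compound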
Numbers without * were called inactive; . = not tested or not shown. Shown are actives, neighbours in structure and some others; about 4.1% of the full set was active somewhere.

SMILES | TROY NFkB inh | TRPM1 prom inh | TWEAK Fn14 block | Peg3 prom inh | EBV LMP1 NFkB | Shn3 3UTR inh
Oc1ccccc1-c1nc(NC2CCCC2)c2ccccc2n1 | 60.5* | 18.0 | 34.2 | 11.1 | -19.1 | 10.8
CCOC(=O)c1ccc(N2C(=O)c3n[nH]c(-c4ccco4)c3C2c2ccc([N+](=O)[O-])cc2)cc1 (stereo not drawn) | -17.5 | 20.2 | 47.3 | 60.0* | 3.6 | 22.6
Cc1ccc(-c2cc3onc(-c4ccccc4)c3c(=O)n2C)cc1 | 88.6* | 96.7* | 102.0* | -4.5 | 38.1 | -18.5
COc1cc(C=C2CN(C)C(=O)C2=O)ccc1O | -3.1 | . | 1.6 | 2.9 | -7.6 | -15.8
O=C(Nc1ccc(S(=O)(=O)N2CCOCC2)cc1)c1ccc(Cl)cc1Cl | -9.4 | -30.1 | 24.4 | 10.9 | 1.1 | 21.1
CCc1c(C)nc2cc(-c3ccc(OC)c(OC)c3)nn2c1NCC1CC1 | 8.7 | -22.1 | 11.5 | -0.1 | 80.1* | 92.6*
Cc1nc(N2CCN(c3ccccn3)CC2)c2c(C)c(C(=O)N3CCN(c4ccc(F)cc4)CC3)sc2n1 | 37.9 | -4.2 | -14.2 | 58.1* | 13.7 | 7.0
Nc1ncnc2c1ncn2C1O[C@H](CO)[C@@H](O)[C@@H]1O (stereo partly drawn) | -13.4 | 6.3 | -9.8 | 12.2 | 6.0 | -36.0
CCCc1cnc(NCCNCC(O)COc2ccc(Cl)c(Cl)c2)nc1 (stereo not drawn) | -32.8 | 39.7 | -10.9 | 106.9* | -5.0 | .
CN1CCN(C(=O)c2ccccc2NS(=O)(=O)c2ccc(F)cc2)CC1 | -2.3 | -3.2 | 6.9 | 1.3 | -3.0 | 1.4
COC(=O)C1=C(C(=O)OC)[C@@H]2N(C)c3ccc(OC)cc3[C@@]23C[C@@H](C(=O)OC)N(C(=O)c2cccs2)C3=N1 | 6.5 | 8.8 | 30.2 | 19.4 | 1.6 | 0.0
N#CC1C=Cc2ccccc2N1C(=O)c1ccccc1 (stereo not drawn) | -11.7 | 1.6 | 6.5 | 8.9 | -1.6 | 0.3
Cc1ccc(-c2nn(-c3ccccc3)cc2NC(=O)CCl)cc1 | -41.4 | 51.1 | -5.4 | 105.1* | -11.2 | 5.0
COc1ccc(-c2nn(-c3ccccc3)cc2/C=C2/SC(=S)N(CCC(=O)O)C2=O)c(C)c1 | 61.0* | -0.6 | 13.9 | 31.2 | 10.7 | 8.2
COc1cc(OC)c(C(=O)/C=C/c2ccccc2)c(O)c1O | 19.1 | 14.8 | 63.9* | 3.1 | -0.5 | -10.3
NNC(=O)c1csc(-c2ccc(C(F)(F)F)cc2Cl)n1 | 19.4 | 11.9 | -25.3 | 10.0 | -14.8 | -35.4
CN1CCC(N(C)C(=O)c2ccc(Cl)c(S(=O)(=O)N3CCCCC3)c2)CC1 | -5.0 | -8.6 | 1.4 | 16.2 | -9.2 | -14.8
COC(=O)CSc1nc(-c2ccc(F)cc2)cc(C(F)(F)F)n1 | 5.3 | -1.2 | -13.3 | 0.4 | -1.4 | -9.9
O=C1c2cccc3c([N+](=O)[O-])ccc(c23)C(=O)N1c1ccccn1 | 30.3 | 33.6 | -110.8 | 93.5* | 55.1* | 37.2
C(=N\Nc1nc2ccccc2[nH]1)/c1cccc2cccnc12 | -3.1 | 14.3 | 25.6 | -84.1 | 70.7* | 78.1
COc1cc2nc(Nc3ccc(F)cc3)nc(N)c2cc1OC | 2.1 | -23.6 | -5.9 | -24.1 | -3.9 | 12.5
Cn1nc(C(C)(C)C)cc1C(=O)N1CCCCC1c1cc(C(=O)Nc2ccc(F)c(Cl)c2)no1 (stereo not drawn) | 33.1 | . | 31.3 | 24.6 | . | 85.6*
Cc1ccc(C(C)C)c(OCC(=O)Nc2sc3c(c2C#N)CC(C)(C)NC3(C)C)c1 | 47.4 | -0.9 | 50.1* | 31.6 | 1.3 | 26.4
COc1ccc(-c2nn(-c3ccccc3)cc2/C=C2/SC(=S)N(CCC(=O)O)C2=O)cc1 | 10.2 | 2.7 | -15.9 | -11.4 | -7.6 | -19.3
O=C(NCc1cccc(Cl)c1)c1cccc2c(-c3cccnc3)coc12 | 55.8* | . | 90.0* | -3.6 | . | 62.3
SMILES | TROY NFkB inh | TRPM1 prom inh | TWEAK Fn14 block | Peg3 prom inh | EBV LMP1 NFkB | Shn3 3UTR inh
Cc1noc2ncnc(Sc3ccc(Cl)cc3)c12 | 49.0 | 6.5 | 65.2* | 101.7* | 5.9 | -16.5
c1ccc(Oc2ncnc3oc(-c4ccccc4)cc23)cc1 | 2.7 | -37.4 | 95.8* | -32.8 | -5.0 | -26.3
C=CCN(c1ccccc1OC)S(=O)(=O)c1cccc(C(=O)OCC(=O)N2CCOCC2)c1 | -5.4 | -3.6 | -0.4 | 8.5 | 0.5 | -0.1
COc1cccc(C2/C(=C(\O)c3ccc4c(c3)OCCO4)C(=O)C(=O)N2CCCN2CCOCC2)c1OC (stereo not drawn) | 5.0 | -3.3 | -6.6 | 1.2 | 10.1 | -17.4
COc1ccc(CNC(=S)NC2CCCC2)cc1 | 9.6 | 9.8 | 12.9 | 8.1 | -3.0 | 3.1
O=C(N/N=C/c1cn(-c2ccccc2)nc1-c1cc2ccccc2o1)c1ccncc1 | 28.2 | -36.0 | 69.6* | -98.7 | -4.0 | 10.9
CC1CCN(Cc2ccc(-c3nnn(CC(=O)Nc4ccccc4Cl)n3)cc2)CC1 | -0.2 | -11.9 | -17.6 | 7.7 | 7.3 | 87.0*
COc1cc(OC)c(OC)cc1/C=N/n1c(C)nc2ccccc2c1=O | 12.6 | -11.0 | 96.9* | -0.2 | 0.6 | 8.0
CC(C)Cc1ccc(C(C)CC2=CCC(CN(C)C)C2=O)cc1 (stereo not drawn) | 0.5 | 42.3 | 14.6 | 100.5* | -10.2 | 2.5
O=C(/C=C/c1ccc(Cl)cc1)c1cccnc1 | 3.3 | 3.3 | -8.2 | 43.6 | 2.0 | -12.2
O=C(/C=C/c1ccc2c(c1)OCCCO2)c1ccc2ccccc2c1O | 61.1* | -43.0 | 32.7 | -159.0 | -60.9 | 4.1
C=C(CN(C)C)C(=O)c1ccc(C)cc1C | -20.2 | 108.9* | 46.2 | 99.2* | -8.5 | 96.7*
O=C(NC(Cc1c[nH]c2ccccc12)C(=O)Nc1ccc(F)c([N+](=O)[O-])c1)c1cccs1 (stereo not drawn) | -19.8 | -7.7 | -8.8 | 6.2 | 50.3* | 14.5
CS(=O)(=O)c1ccc2nc(NC(=O)c3ccc(NS(=O)(=O)c4ccc(F)c(F)c4)cc3)sc2c1 | 11.2 | -3.8 | 7.0 | -13.3 | -1.4 | 6.5
COc1cccc(-c2nnc3sc(C4CCCCC4)nn23)c1 | 51.5* | -0.3 | 64.4* | -27.3 | 44.7* | -7.7
O=S1(=O)CC(N2CCN(CCO)CC2)CN1C1CCCCC1 (stereo not drawn) | 4.4 | . | -27.2 | 0.5 | . | 5.3
CCOC(=O)Cc1csc(NC(=S)NC(=O)c2ccc([N+](=O)[O-])cc2)n1 | -12.2 | -1.2 | -7.8 | 9.3 | -6.8 | -26.9
COc1ccc(C(=O)n2c(C)c(CCO)c(=O)n2C)cc1 | 21.4 | 17.1 | 22.9 | -15.4 | -2.4 | 11.0
Nc1cccc2c1C(=O)N(C(=O)/C=C/c1cccc(F)c1)C2=O | 0.2 | 35.1 | 70.3* | 79.9* | 28.5 | -13.6
COc1ccc(NC(=O)C(Cl)=C(Cl)Cl)cn1 | -18.5 | -14.7 | -25.8 | 14.9 | 3.2 | 9.0
Cc1ccc(Cc2c(-c3ccccc3)nc3c4ccccc4ccn23)cc1 | 67.3* | . | 58.5* | . | . | .
CN(C(=O)c1ccno1)c1nnc(-c2ccccn2)s1 | -17.9 | -19.8 | 11.5 | -36.3 | -4.0 | -19.4
Cc1cc(C)cc(Cn2c3ccc(NC(=O)NCCc4cccs4)cc3c(=O)n2C)c1 | -10.3 | . | 17.2 | -19.8 | . | 4.2

From PubChem
